Out of some 310,000 compounds screened, about 14,000 (4.5%) showed an effect of 50% or more. Effects have a minus sign here. This is one part of a sample in which strong results are shown more often than they occur.
What follows are compounds tested against human ether-à-go-go-related gene (hERG) potassium channel (human, UniProt Q12809) (assay: primary screen, population patch clamp on CHO cells stably expressing hERG; higher = less effect of the substance).
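Further: peak tail current of the secondary pulse compared with the same well before compound.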

Sequence of human ether-à-go-go-related gene (hERG) potassium channel (Q12809 whole entry, looked up): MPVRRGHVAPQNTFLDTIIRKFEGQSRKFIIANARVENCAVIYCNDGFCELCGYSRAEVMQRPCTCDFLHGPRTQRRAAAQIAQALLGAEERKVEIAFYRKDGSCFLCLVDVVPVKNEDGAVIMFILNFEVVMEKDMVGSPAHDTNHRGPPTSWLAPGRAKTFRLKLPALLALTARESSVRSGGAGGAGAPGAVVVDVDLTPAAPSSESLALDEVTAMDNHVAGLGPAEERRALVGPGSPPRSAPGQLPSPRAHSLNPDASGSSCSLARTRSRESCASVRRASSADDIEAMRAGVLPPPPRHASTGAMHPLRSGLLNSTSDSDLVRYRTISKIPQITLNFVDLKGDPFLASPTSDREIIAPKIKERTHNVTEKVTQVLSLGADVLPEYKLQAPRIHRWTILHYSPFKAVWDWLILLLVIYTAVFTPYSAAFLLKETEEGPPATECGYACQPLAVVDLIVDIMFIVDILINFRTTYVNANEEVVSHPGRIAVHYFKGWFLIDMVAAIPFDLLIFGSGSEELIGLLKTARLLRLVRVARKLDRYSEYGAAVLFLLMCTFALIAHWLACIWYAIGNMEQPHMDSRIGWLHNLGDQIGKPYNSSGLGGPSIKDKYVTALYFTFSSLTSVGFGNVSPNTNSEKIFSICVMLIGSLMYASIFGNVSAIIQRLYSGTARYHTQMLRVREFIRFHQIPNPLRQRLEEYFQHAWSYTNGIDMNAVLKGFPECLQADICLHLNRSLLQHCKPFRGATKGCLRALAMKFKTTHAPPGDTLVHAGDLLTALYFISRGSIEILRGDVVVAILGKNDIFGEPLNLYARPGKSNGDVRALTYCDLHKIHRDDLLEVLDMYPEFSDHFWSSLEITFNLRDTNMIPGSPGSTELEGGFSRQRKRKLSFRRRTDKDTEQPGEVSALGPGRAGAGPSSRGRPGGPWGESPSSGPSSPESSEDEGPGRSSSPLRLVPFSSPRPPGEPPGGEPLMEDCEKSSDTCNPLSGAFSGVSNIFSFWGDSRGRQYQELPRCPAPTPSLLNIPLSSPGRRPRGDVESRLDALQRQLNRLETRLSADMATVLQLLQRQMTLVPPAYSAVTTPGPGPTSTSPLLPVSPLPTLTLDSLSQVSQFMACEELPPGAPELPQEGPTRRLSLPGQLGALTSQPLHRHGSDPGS

SMILES	hERG current change (%, negative = inhibition) at 10uM [%]
Cc1ccc2cc(CN(CC3CCCO3)C(=O)NC3CCCCC3)c(=O)[nH]c2c1C (stereo not drawn)	-55.4
O=P(C1=C(N2CCOCC2)/C(=C\c2ccccc2)CC1)(N1CCOCC1)N1CCOCC1	-25.3
O=C(COC(=O)/C=C/c1ccc(Cl)cc1)NC1CCCCCC1	-1.22
O=C(NCC1CCCO1)c1cnn2c1NC(c1ccccc1)CC2C(F)(F)F (stereo not drawn)	1.68
CCn1c(SCc2nc3sc(C(=O)O)c(C)c3c(=O)[nH]2)nc2ccccc21	3.32
CC1CC(=O)Nc2ccccc2N1S(=O)(=O)c1cccc(F)c1 (stereo not drawn)	9.89
Cc1ccccc1C(=O)NC1CCN(CC(=O)Nc2ccccc2Cl)CC1	-14.4
CNCc1ccccc1Sc1ccc(OC)c(OC)c1.O=C(O)/C=C\C(=O)O	-18.3
CCOC(=O)c1cnn(-c2nc(CC)nc3sc4c(c23)CCC4)c1N	8.44
C[C@]12C[C@H](O)[C@H]3[C@@H](CCC4=CC(=O)CC[C@@]43C)[C@@H]1CC[C@@H]2C(=O)CO	0.529
Cc1oc(-c2cccc(Cl)c2)nc1CS(=O)(=O)CC(=O)NC1CCCC1	6.45
C=CCNCCCOc1ccc(Cl)cc1C(C)(C)C.O=C(O)C(=O)O	-60.8
COc1ccc(-c2cc(C(=O)N3CCN(Cc4ccc5c(c4)OCO5)CC3)on2)cc1OC	2.8
COc1ccccc1N(CC(=O)NC1CCCC1)C(=O)CCC(=O)Nc1ccccn1	6.68
COc1cc(F)ccc1CN1CCC(n2nccc2NC(=O)C2CCOC2)CC1 (stereo not drawn)	-14.5
Cc1cc(C)c(S(=O)(=O)c2ccccc2)c(N(C)C)n1	4.06
COc1ccc(-c2nc3n(c(=O)c2C#N)CCCS3)cc1	-4.57
C=CCc1cccc(/C=N/NC(=O)c2ccccc2OC)c1O	14.1
COC(=O)C1=C(C)N=C2SC(C)C(=O)N2C1c1cccs1 (stereo not drawn)	7.16
CC(=O)c1ccc(S(=O)(=O)N(C)C(C)CCc2ccco2)cc1 (stereo not drawn)	-6.81
C=CCSc1nsc(NC(=O)Nc2ccc(F)cc2)n1	22.1
COC(=O)C1=C(C)OC(N)=C(C#N)C1c1cc2cccc(C)c2nc1Cl (stereo not drawn)	-5.39
C=CCN1C(=O)c2ccc(C(=O)N3CCN(S(=O)(=O)c4cccc(F)c4)CC3)cc2C1=O	-62.7
CCN1CCc2nc3ccccc3c(C(=O)Nc3ccc(C#N)cc3)c2C1	-71

Reference: paper PMC4336329 (PLoS ONE, 2015)
